The term AC50 denotes the midpoint of the concentration-response curve, whichever way the signal moves.

Drawing on PubChem BioAssay (EPA / NIEHS), this text covers outcome and AC50 for 16 compounds.

Test [1] has as its target Estrogen receptor beta (Homo sapiens) (UniProt Q92731). Nature of the test: OT_ER_ERbERb_0480: Odyssey Thera (OT) 8-hour HEK293T Protein-Complementation Assay for Estrogen Receptor-beta/-beta Homodimer (AID 2283357).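 Further: active means signal gain over DMSO baseline.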 The gist of the method: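 Cells (HEK293T, stable ER-beta LBD PCA pair) are treated 8 hours, fixed and Draq5-stained; signal is fluorescence intensity increase relative to vehicle, fitted in the gain direction.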

The target in test [2] is Retinoic acid receptor alpha (Homo sapiens) (UniProt P10276). Nature of the test: NVS_NR_hRAR_Antagonist: NovaScreen (NVS) Nuclear Receptor Binding Assay for human Retinoic Acid Alpha Receptor Antagonism (RAR) (AID 2283358). The gist of the method:
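TR-FRET, cell-free, antagonist format; 2 h incubation after dosing; DMSO = baseline; signal loss fitted; 25 uM duplicate primary, then conc. series.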

The target of test [3] is PGR (gene 5241) (UniProt P06401). Nature of the test: NVS_NR_hPR: NovaScreen (NVS) Nuclear Receptor Binding Assay for human Progestron Receptor (PR) (AID 2283360).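 Further: active means loss of bound radioligand signal versus DMSO baseline.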 The gist of the method: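 Radioligand competition binding on receptor extracted from T47D cells, read by scintillation counting 18 h after dosing. Loss of signal versus DMSO; primary screen in duplicate at 25 uM, actives followed in concentration series.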
Chain of PGR (gene 5241) (P06401 whole entry, looked up): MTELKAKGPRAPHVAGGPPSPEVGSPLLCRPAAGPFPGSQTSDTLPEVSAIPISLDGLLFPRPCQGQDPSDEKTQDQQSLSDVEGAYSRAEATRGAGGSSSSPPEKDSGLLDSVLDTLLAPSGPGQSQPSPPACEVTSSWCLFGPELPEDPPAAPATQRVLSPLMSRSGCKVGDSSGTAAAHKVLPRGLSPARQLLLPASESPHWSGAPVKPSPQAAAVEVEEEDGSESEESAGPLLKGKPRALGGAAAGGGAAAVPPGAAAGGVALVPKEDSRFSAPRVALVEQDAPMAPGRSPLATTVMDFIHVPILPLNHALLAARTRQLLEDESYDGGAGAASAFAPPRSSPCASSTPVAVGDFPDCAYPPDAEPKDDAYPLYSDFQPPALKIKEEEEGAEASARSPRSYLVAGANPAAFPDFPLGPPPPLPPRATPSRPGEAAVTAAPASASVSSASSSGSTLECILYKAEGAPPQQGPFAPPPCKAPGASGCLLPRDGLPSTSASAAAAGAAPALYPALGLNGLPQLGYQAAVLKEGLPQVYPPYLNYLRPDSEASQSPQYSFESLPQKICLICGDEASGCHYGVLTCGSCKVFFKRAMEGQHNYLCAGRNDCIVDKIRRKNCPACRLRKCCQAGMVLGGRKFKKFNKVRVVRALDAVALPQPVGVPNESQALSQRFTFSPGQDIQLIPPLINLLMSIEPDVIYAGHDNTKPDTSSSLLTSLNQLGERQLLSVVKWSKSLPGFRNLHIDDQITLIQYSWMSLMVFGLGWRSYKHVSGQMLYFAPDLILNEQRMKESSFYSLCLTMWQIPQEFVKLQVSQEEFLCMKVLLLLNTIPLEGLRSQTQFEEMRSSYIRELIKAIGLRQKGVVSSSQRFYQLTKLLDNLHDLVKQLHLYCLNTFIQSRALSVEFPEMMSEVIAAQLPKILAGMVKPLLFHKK

The target of test [4] is human Thyroid Receptor Alpha (TRa), THRA (gene 7067) (UniProt P10827). Nature of the test: NVS_NR_hTRa_Antagonist: NovaScreen (NVS) Nuclear Receptor Binding Assay for human Thyroid Receptor Alpha Antagonism (TRa) (AID 2283362).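 Further: activity is loss of signal relative to DMSO baseline.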 A digest of the protocol:
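Extracted protein, cell-free; 1 h incubation after dosing; AlphaLISA chemiluminescence binding readout. DMSO = baseline/neg ctrl; signal loss = activity. Primary: duplicate, 25 uM; secondary: conc. series on actives.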

Test [5] deals with Glucocorticoid receptor (Homo sapiens) (UniProt P04150). Kind of test: NVS_NR_hGR: NovaScreen (NVS) Nuclear Receptor Binding Assay for human Glucocorticoid Receptor (GR) (AID 2283363).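 On AC50: activity is loss of specific radioligand binding signal relative to DMSO.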 A digest of the protocol:
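Competitive displacement of a labelled ligand was measured on cell-free receptor preparations after 16 h exposure. Initial testing used 25 uM in duplicate with plate controls; confirmed actives went into concentration series.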

Test [6] addresses guinea pig Sigma Receptor, Non-selective Binding, SIGMAR1 (gene 100135589) (UniProt Q60492). Nature of the test: NVS_OR_gSIGMA_NonSelective: NovaScreen (NVS) Nuclear Receptor Binding Assay for guinea pig Sigma Receptor, Non-selective Binding (AID 2283367). A digest of the protocol:
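gp brain membr., radioligand displacement, 1 h, filtration + scint. counting; DMSO = baseline; 25 uM x2 primary, conc.-response confirm.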

The target of test [7] is Peroxisome proliferator-activated receptor gamma (Homo sapiens) (UniProt P37231). Kind of test: NVS_NR_hPPARg: NovaScreen (NVS) Nuclear Receptor Binding Assay for human Peroxisome Proliferator-activated Receptor gamma (PPARg) (AID 2283370). The gist of the method: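 Chemicals were tested first in duplicate at 25 uM, then in concentration series if active. Binding to cell-free PPARg protein was measured by fluorescence polarization after 2 h, with loss of signal scored against DMSO.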
Chain of Peroxisome proliferator-activated receptor gamma (Homo sapiens) (P37231 whole entry, looked up): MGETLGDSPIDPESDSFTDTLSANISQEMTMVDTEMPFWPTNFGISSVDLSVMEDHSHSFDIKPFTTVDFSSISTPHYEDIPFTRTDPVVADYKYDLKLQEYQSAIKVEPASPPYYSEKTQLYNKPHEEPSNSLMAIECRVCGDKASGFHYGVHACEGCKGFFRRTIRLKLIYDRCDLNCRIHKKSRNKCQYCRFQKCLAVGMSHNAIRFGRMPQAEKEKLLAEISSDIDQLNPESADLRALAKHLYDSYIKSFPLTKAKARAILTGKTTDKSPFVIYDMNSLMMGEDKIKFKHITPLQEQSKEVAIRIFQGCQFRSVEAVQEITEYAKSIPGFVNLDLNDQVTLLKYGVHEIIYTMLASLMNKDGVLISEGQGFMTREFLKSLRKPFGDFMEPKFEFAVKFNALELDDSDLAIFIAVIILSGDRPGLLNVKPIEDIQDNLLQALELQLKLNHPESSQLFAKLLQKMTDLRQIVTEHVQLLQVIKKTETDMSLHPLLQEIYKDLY

Test [8] deals with human Serotonin Transporter (SERT), SLC6A4 (gene 6532) (UniProt P31645). Nature of the test: NVS_TR_hSERT: NovaScreen (NVS) Transporter Assay for human Serotonin Transporter (SERT) (AID 2283372). The gist of the method:
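Radioligand binding to native SERT in human platelet membranes, read by filter-based scintillation counting 1 h after dosing. Primary screen in duplicate at 25 uM; actives followed up in concentration series; loss of signal versus DMSO baseline.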

Test [9] has as its target human Dopamine Transporter (DAT), SLC6A3 (gene 6531) (UniProt Q01959). Nature of the test: NVS_TR_hDAT: NovaScreen (NVS) Transporter Assay for human Dopamine Transporter (DAT) (AID 2283374).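 Further: activity means loss of bound radioligand signal relative to DMSO.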 A digest of the protocol: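 Test chemicals were first screened in duplicate at 25 uM, with actives retested as concentration series. Displacement of a specific radioligand from cell-free human dopamine transporter was measured after 1 h by filtration and scintillation counting.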

For test [10], the target named is rat Serotonin Transporter (SERT), Slc6a4 (gene 25553) (UniProt P31652). Nature of the test: NVS_TR_rSERT: NovaScreen (NVS) Transporter Assay for rat Serotonin Transporter (SERT) (AID 2283375). A digest of the protocol: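 Filtration-based radiodetection quantified loss of specific radioligand binding in rat forebrain membranes after 1 hour of chemical exposure, relative to DMSO. Chemicals were first tested in duplicate at 25 uM.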

Test [11] concerns the target human Norepinephrine Transporter (NET), SLC6A2 (gene 6530) (UniProt P23975). Kind of test: NVS_TR_hNET: NovaScreen (NVS) Transporter Assay for human Norepinephrine Transporter (NET) (AID 2283377).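 Further: cell-free membrane protein extracted from CHO cells expressing human NET; displacement of radioligand from human NET seen as loss of scintillation signal.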 The gist of the method:
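Scintillation counts of filter-retained radioligand served as the readout, taken 1 h post-dosing in a cell-free CHO-derived system. Test chemicals ran first at 25 uM in duplicate; confirmed hits were retested across concentrations.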

The subject of test [12] is guinea pig Dopamine Transporter (DAT), gene 100714898. Kind of test: NVS_TR_gDAT: NovaScreen (NVS) Transporter Assay for guinea pig Dopamine Transporter (DAT) (AID 2283369).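 Further: active compounds lower bound radioligand signal relative to DMSO.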 A digest of the protocol:
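Scintillation counts of filter-retained radioligand report binding to guinea pig striatal membranes after 2 h. Activity scored as signal loss relative to DMSO, first at 25 uM in duplicate, then in concentration series to 50 uM.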

Test [13] has as its target mouse Estrogen Receptor alpha (Era), Esr1 (gene 13982) (UniProt P19785). Nature of the test: NVS_NR_mERa: NovaScreen (NVS) Nuclear Receptor Binding Assay for mouse Estrogen Receptor alpha (Era) (AID 2283378).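 Further: hit means loss of bound radioligand signal relative to DMSO.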 The gist of the method: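 Extracted mouse Era incubated with tritiated or iodinated radioligand plus test chemical, 18 h. Bound fraction separated on filters, counted by scintillation. DMSO = negative control/baseline; duplicate single-point at 25 uM, then concentration-response follow-up.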

The target of test [14] is Nuclear receptor subfamily 1 group I member 2 (Homo sapiens) (UniProt O75469). Nature of the test: NVS_NR_hPXR: NovaScreen (NVS) Nuclear Receptor Binding Assay for human Pregnane X Receptor (PXR) (AID 2283365).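 Further: a drop in FRET signal versus DMSO baseline means the compound binds.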 A digest of the protocol:
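Human PXR protein, cell-free; compound added, incubated 2 h, TR-FRET read. Signal decrease vs DMSO = binding. Screened 25 uM duplicate, actives re-run as dilution series.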

Test [15] concerns the target Norway rat Vesicular Monoamine Transporter (VMAT2), neurotransmitter transporter, Slc18a2 (gene 25549) (UniProt Q01827). Kind of test: NVS_TR_rVMAT2: NovaScreen (NVS) Transporter Assay for Norway rat Vesicular Monoamine Transporter (VMAT2), neurotransmitter transporter (AID 2283376).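 Further: actives lower the bound radioligand signal below the DMSO level.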 A digest of the protocol: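 Tissue: rat forebrain extract. Format: competitive radioligand binding, cell-free. Timepoint: 1 h. Readout: filter radiodetection/scintillation. Screen: 25 uM in duplicate, then concentration series for actives. Baseline: DMSO.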

The target of test [16] is rat Androgen Receptor (AR), Ar (gene 24208) (UniProt P15207). Nature of the test: NVS_NR_rAR: NovaScreen (NVS) Nuclear Receptor Binding Assay for rat Androgen Receptor (AR) (AID 2283366). A digest of the protocol: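 Cell-free radioligand binding on extracts of prostate from testosterone-pretreated rats, read by filter-based scintillation counting 18 h after dosing. Loss of bound signal fitted positively versus DMSO; primary screen in duplicate at 25 uM, actives followed up in concentration series.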

SMILES strings stand for the structures. Inconclusive results are not listed. The source made the active and inactive calls. How the source made its calls: active means hit-call score of the fitted dose curve at least 0.9, where 1 is the maximum; inconclusive means response in the unintended direction; inactive means score below 0.9.

Chain of Estrogen receptor beta (Homo sapiens) (Q92731 whole entry, looked up, the tested form may be a part): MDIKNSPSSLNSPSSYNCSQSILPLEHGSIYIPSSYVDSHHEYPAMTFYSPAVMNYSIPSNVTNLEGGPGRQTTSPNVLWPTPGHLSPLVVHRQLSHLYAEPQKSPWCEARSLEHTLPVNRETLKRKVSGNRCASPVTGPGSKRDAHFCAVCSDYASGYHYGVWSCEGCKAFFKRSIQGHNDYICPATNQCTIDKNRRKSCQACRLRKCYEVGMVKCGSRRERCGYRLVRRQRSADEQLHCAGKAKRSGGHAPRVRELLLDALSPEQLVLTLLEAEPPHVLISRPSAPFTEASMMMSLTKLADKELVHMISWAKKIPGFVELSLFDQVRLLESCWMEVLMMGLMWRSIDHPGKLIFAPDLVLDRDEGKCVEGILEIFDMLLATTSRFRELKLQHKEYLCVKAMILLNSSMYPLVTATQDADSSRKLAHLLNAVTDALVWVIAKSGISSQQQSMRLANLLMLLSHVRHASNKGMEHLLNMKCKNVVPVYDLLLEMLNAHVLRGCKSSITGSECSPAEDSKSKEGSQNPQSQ
Chain of Nuclear receptor subfamily 1 group I member 2 (Homo sapiens) (O75469 whole entry, looked up): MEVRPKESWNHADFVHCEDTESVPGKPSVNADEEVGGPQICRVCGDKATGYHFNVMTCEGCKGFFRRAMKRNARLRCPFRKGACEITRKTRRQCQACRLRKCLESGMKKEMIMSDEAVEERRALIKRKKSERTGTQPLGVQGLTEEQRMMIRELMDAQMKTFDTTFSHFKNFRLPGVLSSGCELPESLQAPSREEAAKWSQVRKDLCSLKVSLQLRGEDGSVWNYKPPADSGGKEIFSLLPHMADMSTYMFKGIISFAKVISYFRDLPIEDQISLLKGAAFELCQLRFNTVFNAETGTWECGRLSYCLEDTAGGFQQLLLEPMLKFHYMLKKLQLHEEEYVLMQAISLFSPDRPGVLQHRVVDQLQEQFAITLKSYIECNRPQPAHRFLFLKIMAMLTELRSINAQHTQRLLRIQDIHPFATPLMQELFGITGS
Chain of human Dopamine Transporter (DAT), SLC6A3 (gene 6531) (Q01959 whole entry, looked up): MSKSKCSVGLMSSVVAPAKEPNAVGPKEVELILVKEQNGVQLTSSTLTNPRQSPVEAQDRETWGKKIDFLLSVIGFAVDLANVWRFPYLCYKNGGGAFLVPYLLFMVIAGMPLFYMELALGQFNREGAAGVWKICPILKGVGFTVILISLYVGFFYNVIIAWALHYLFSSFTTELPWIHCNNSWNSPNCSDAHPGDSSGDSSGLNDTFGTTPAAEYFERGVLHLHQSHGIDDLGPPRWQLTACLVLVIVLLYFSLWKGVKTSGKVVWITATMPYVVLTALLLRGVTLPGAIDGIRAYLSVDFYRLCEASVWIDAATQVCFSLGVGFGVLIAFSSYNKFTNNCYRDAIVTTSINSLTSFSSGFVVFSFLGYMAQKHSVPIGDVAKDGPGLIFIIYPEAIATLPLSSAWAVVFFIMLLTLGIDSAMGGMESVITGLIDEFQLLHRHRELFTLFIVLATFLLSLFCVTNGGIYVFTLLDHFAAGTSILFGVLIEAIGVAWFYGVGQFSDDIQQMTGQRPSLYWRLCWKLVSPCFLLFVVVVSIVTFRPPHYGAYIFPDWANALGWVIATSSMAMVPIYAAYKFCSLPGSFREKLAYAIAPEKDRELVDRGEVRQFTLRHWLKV
Chain of Glucocorticoid receptor (Homo sapiens) (P04150 whole entry, looked up): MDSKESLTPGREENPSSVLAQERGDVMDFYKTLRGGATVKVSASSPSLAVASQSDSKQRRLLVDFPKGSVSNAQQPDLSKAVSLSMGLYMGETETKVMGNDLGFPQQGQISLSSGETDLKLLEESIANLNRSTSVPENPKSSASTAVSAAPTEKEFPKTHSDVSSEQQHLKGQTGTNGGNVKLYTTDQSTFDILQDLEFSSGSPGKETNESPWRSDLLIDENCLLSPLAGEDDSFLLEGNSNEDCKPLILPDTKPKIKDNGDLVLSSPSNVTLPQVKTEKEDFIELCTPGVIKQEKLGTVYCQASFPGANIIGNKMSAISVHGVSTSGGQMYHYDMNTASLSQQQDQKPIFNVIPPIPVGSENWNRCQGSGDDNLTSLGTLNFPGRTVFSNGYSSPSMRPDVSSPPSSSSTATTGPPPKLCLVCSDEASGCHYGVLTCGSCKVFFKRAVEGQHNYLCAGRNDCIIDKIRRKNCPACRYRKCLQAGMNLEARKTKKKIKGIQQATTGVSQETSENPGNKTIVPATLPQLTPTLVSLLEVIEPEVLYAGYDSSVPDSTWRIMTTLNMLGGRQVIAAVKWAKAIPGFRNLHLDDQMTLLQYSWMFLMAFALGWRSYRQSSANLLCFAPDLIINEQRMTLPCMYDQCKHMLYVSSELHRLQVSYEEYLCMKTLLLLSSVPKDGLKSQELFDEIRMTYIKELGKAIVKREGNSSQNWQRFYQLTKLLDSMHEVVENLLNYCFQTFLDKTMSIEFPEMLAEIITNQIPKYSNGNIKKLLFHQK
Chain of Retinoic acid receptor alpha (Homo sapiens) (P10276 whole entry, looked up): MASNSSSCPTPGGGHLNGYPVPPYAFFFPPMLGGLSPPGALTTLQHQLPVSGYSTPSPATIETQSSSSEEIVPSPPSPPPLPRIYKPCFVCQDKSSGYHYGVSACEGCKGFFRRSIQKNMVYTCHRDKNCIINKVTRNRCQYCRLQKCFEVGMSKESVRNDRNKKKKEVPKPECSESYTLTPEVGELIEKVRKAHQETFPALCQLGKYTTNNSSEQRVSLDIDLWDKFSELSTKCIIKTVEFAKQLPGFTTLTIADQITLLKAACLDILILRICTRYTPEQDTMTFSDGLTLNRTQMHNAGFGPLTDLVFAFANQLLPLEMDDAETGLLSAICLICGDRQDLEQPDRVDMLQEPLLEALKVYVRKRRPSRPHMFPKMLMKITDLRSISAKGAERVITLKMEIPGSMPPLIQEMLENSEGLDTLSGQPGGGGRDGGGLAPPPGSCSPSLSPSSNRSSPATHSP
Chain of human Thyroid Receptor Alpha (TRa), THRA (gene 7067) (P10827 whole entry, looked up): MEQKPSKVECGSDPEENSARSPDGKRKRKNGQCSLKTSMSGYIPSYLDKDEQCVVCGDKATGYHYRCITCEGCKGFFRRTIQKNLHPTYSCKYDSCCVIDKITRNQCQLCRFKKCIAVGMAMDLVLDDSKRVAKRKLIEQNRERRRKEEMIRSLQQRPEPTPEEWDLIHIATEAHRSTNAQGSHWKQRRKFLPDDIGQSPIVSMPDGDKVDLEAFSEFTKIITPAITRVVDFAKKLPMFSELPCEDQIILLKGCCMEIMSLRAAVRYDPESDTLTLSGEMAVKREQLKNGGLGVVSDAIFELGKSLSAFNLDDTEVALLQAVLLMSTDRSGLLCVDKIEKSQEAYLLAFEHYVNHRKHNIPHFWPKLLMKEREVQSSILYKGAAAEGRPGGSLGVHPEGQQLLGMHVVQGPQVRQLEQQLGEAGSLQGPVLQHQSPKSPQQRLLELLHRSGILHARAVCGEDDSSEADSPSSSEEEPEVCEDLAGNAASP
Chain of guinea pig Sigma Receptor, Non-selective Binding, SIGMAR1 (gene 100135589) (Q60492 whole entry, looked up): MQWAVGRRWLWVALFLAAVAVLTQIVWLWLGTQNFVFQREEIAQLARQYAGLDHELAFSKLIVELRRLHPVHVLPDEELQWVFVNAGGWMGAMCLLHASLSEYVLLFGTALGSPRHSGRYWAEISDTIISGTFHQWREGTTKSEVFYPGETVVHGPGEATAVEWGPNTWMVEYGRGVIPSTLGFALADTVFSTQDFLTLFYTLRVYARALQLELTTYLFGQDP

For the compound `Cc1ccc(N=CN(C)C=Nc2ccc(C)cc2C)c(C)c1`, the compound was classed as inactive in test [1] and in test [2].

With `C=CCOC(=O)C(C)(C)OC(=O)c1cc(-n2c(=O)cc(C(F)(F)F)n(C)c2=O)ccc1Cl`, in test [1], the outcome was inactive.

As for `COP(=S)(OC)Oc1ccc([N+](=O)[O-])c(C)c1`, the compound was called inactive in [1] and in test [4]. Besides, the half-maximal activity concentration (AC50) is 4.97 µM (active) in test [3]; 9.62 µM (active) in test [5]; 3.93 µM (active) in [6]; 3.38 µM (active) in [7]; 1.99 µM (active) in test [8]; 4.96 µM (active) in test [9]. For the same compound, the half-maximal activity concentration (AC50) in [10] is 3.37 µM (active).

Consider `Cc1c(COC(=O)[C@@H]2[C@H](/C=C(\Cl)C(F)(F)F)C2(C)C)cccc1-c1ccccc1`, for which the compound was called inactive in [1], in test [2], in test [3] and in test [7]. Besides, the AC50 in test [11] was 0.345 µM (active).

`OC(c1ccc(Cl)cc1)(c1ccc(Cl)cc1)C(Cl)(Cl)Cl`: the concentration at half-maximal activity (AC50) in test [1] was 12 µM (active); in test [5], 6.9 µM (active); in test [9], 8.54 µM (active). Moreover, the outcome in [2], in test [4], in test [12] and in [13] was inactive.

Turning to `O=C(Nc1ccccc1-c1ccc(Cl)cc1)c1cccnc1Cl`, the compound was classed as inactive in [1].

For the compound `N#Cc1c(Cl)cccc1Cl`, the outcome in [1], in test [3], in test [4], in test [5], in test [14] and in test [7] was inactive.

With `COP(=O)(OC)O/C(C)=C/C(=O)N(C)C`, the outcome in test [1] was inactive.

For the compound `CCN(CC)c1nc(C)cc(OP(=S)(OC)OC)n1`, the concentration at half-maximal activity (AC50) in test [1] was 30.7 µM (active); in test [5] it was 9.72 µM (active). The result in test [2], in [3], in [4] and in [7] was inactive.

As to `COc1cc(OC)nc(NC(=O)NS(=O)(=O)c2ncccc2OCC(F)(F)F)n1`, the call in [1] was inactive.

`CC(C)(C)C(=O)C(Oc1ccc(Cl)cc1)n1cncn1` (stereo unspecified): the result in test [1], in test [4], in test [5] and in test [7] was inactive. Also, the AC50 in test [14] was 2.31 µM (active); in test [9], 0.238 µM (active).

Turning to `CCOc1nc(C(Cl)(Cl)Cl)ns1`, in test [1], the call was inactive.

As for `CCCN(CC)CC1COC2(CCC(C(C)(C)C)CC2)O1` (stereo unspecified), the result in [1], in test [5] and in [14] was inactive. Also, in test [6], the AC50 was 0.0101 µM (active).

Regarding `N#Cc1c[nH]cc1-c1cccc2c1OC(F)(F)O2`, the AC50 in test [5] is 1.57 µM (active). Further, the outcome in [7] and in test [15] was inactive.

As to `CC(C)=CC1C(C(=O)OCc2coc(Cc3ccccc3)c2)C1(C)C` (stereo unspecified), the compound was called inactive in [3] and in [5]. The results for the AC50 in [7], in [9] and in [11] were 2.9 µM (active), 25 µM (active) and 10.2 µM (active), respectively.

`COP(=S)(OC)SCn1nnc2ccccc2c1=O`: the outcome in test [1], in [16] and in test [13] was inactive.
